# PubChem BioAssay AID504833 (Johns Hopkins Ion Channel Center, 2011)
# The campaign covered roughly 2,500 compounds. About 2,200 (88%) were called active.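 The calls were made as follows: active = primary screen active, with duplicate mean activation above negative control mean plus 3 SD (cut at about 11% in these data); inactive = the rest.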 The set was probably picked from earlier hits. A selection follows.
# Target: High affinity choline transporter 1 (Homo sapiens) (UniProt Q9GZV3)
# Assay: human choline transporter potentiators – cell-based, membrane potential dye, duplicate, confirmation (AID 504833)
# Details: CHT-expressing cells, membrane potential dye fluorescence (FDSS); at 10 µM; active compounds read high; % of choline EC20–EC90 response window; HEK293 expressing CHT LV-AA mutant; choline added at its EC20
# High affinity choline transporter 1 (Homo sapiens), sequence (Q9GZV3 whole entry, looked up): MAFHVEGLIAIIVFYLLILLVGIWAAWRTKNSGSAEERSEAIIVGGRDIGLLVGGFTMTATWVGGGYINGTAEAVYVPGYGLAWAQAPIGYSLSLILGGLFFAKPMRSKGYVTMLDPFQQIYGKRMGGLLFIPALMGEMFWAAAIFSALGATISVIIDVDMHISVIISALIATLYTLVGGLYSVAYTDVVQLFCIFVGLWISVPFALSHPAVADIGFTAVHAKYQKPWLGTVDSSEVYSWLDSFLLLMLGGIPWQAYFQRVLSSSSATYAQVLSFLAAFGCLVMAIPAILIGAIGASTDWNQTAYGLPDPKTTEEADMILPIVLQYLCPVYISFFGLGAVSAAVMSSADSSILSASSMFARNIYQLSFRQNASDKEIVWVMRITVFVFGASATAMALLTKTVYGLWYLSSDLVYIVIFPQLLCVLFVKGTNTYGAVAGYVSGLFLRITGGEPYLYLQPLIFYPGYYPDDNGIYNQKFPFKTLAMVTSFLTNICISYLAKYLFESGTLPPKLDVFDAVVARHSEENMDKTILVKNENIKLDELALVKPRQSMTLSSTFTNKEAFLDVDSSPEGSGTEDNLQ
row,SMILES,activation
1,CCN1CCN(c2ccc([N+](=O)[O-])cc2C#N)CC1,43.4% (active)
2,CC[N+](CC)(CC)CCCCCCCCCC[N+](CC)(CC)CC,41% (active)
3,CN1CCN(c2cc(N3CCNCC3)ccc2[N+](=O)[O-])CC1,80.3% (active)
4,CCCCCn1c(=O)c(C(=O)Nc2c(C)n(C)n(-c3ccccc3)c2=O)c(O)c2ccccc21,6.79% (inactive)
5,Cc1nc2ccc(N3CCN(C)CC3)cc2nc1C,20.3% (active)
6,CCOc1ccc(-c2cc(C)[n+](CCN(CC)CC)c(-c3ccc(OCC)cc3)c2)cc1,34.4% (active)
